Source: PubChem (National Center for Advancing Translational Sciences (NCATS))
GCN5L2 inh – inhibitors of human GCN5L2 histone acetyltransferase; Potency, µM (doses to about 58.9 µM), hits mostly inhibitors; 390,000 compounds, 0.21% hits; GCN5L2 HAT assay, ThioGlo1 CoA-SH fluorescence
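GCN5L2 (20 nM) in 50mM HEPES pH 7.5, 0.1mM EDTA, 0.01% Tween-20 preincubated 15 min with compounds at room temperature. Reaction started with H3(1-25) 75uM, acetyl-CoA 70uM, ThioGlo1 50uM; CoA-thiol fluorescence (Ex340/Em540) read at 0 and 20 min.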
TDP1 block – blocks human tyrosyl-DNA phosphodiesterase 1; recombinant TDP1, AlphaScreen DNA substrate cleavage; AID 485290; Potency, µM (titrated, usually from 130 µM), usual class: inhibitors; 350,000 compounds, 0.28% hits; Q9NUW8; note: nearly all actives have a fitted effect of over 40% in size
Target sequence (Q9NUW8 whole entry, looked up): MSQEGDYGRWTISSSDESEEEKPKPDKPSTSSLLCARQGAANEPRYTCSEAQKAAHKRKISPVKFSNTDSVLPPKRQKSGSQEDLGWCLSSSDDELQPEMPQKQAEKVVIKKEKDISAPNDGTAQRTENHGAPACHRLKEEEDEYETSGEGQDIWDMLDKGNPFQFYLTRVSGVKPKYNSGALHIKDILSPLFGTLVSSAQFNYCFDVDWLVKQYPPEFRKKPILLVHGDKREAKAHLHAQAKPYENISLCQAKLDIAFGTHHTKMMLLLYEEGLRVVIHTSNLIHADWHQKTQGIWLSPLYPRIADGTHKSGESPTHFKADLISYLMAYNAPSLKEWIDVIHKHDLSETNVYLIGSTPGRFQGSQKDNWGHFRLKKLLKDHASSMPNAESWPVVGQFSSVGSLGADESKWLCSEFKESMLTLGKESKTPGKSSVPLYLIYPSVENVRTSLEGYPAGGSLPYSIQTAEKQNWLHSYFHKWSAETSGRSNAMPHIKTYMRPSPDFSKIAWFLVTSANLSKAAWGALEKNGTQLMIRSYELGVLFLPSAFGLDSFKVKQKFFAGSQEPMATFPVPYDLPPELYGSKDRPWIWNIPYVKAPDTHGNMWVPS
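E. coli-derived human Tdp1, 1 nM final. Cpd preinc 15 min RT; substrate 15 nM final, 5 min RT; AS bead mix 10 ug/ml final, 10 min RT. Signal loss = tyrosine-FITC cleavage. No-enzyme wells = max signal.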
DT40 TDP1 no CPT – qHTS for Inhibitors of human tyrosyl-DNA phosphodiesterase 1 (TDP1): qHTS in cells in absence of CPT. DT40 Tdp1-/- hTDP1 cells, no CPT, ATP luminescence, 48 h. Potency, µM (titrated, usually from 46.2 µM), hits mostly inhibitors. 420,000 compounds, 15% hits. AID 686978, 2013; note: nearly all actives have a fitted effect of over 55% in size
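Chicken DT40 Tdp1-/- cells stably complemented with human TDP1 were seeded at 400 cells/well with DMSO in place of 20 nM camptothecin. After compound pinning, cells grew at least 48 hr at 37 °C; viability read by CellTiter-Glo luminescence.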
PLK1 PBD block – PLK1 (human) polo-box domain binding inhibition | Plk1 PBD binding of FITC phosphopeptide, fluorescence polarization | P53350 | 360,000 compounds, 2.8% hits | Potency, µM, actives largely listed as inhibitors; note: series mostly up to about 57 µM; nearly all actives have a fitted effect of over 65% in size
VDR inh – vitamin D3 receptor (human) inhibition. VDR-SRC2-3 peptide fluorescence polarization, 2 h. 400,000 compounds, 0.93% hits. Potency, µM, actives largely listed as inhibitors. P11473
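VDR–SRC2-3 interaction, FP format. Cmpds 23 nl via pintool, brief spin, 2 h ambient incubation.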
DT40 TDP1 CPT – growth inhibition of DT40 Tdp1-/-;hTDP1 cells with camptothecin (screen for TDP1 inhibitors); chicken DT40 Tdp1-/-;hTDP1 cells + 20 nM CPT, ATP luminescence, 48 h; Potency, µM (titrated, usually from 46.2 µM), usual class: inhibitors; 420,000 compounds, 12% hits; AID 686979; note: nearly all actives have a fitted effect of over 55% in size
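Chicken DT40 Tdp1-/- cells complemented with human TDP1, 400 cells/well, exposed to compounds plus 20 nM camptothecin for at least 48 h at 37 C; viability read as ATP content by CellTiter-Glo luminescence.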
A number is an active result; . = inactive; ? = inconclusive; / = not tested or not shown; [ ] = remark or other dose. In the library only some 18% were active in any assay of this set; here they are far more common. Calls come from the whole dose curve; as a rule, active = well fitted curve in the direction sought with a large enough effect; inconclusive = small, poorly fitted or top-dose-only effect, or another doubt; inactive = no such curve, though single readings can be large; an effect the other way counts as inactive or inconclusive.

SMILES	GCN5L2 inh	TDP1 block	DT40 TDP1 no CPT	PLK1 PBD block	VDR inh	DT40 TDP1 CPT
CC(C)(C)OC(=O)NCc1ccc(NC(=O)c2nc[nH]c2C(=O)Nc2cc(Br)ccc2F)cc1	/	/	13µM	.	/	10.3µM
Cc1n[nH]c(C)c1S(=O)(=O)N1CCCC(C(=O)Nc2ccc(Cl)cc2)C1 (configuration not stated)	.	.	7.31µM	/	.	?
O=C(CC[C@H]1O[C@@H](n2ccc(=O)[nH]c2=O)[C@H](O)[C@@H]1O)NCCCc1ccccc1	/	/	.	.	/	.
Cc1ccc(-c2nnc(SCC(C)C)n2C)cc1	.	.	21µM	.	.	?
CC(=O)N/C(=C\c1ccccc1)C(=O)OC/C=C/c1ccccc1	.	.	.	.	.	.
O=C1NN(c2ccccc2)C(=O)/C1=C\c1ccc2c(c1)OCO2	.	.	.	26.7µM	.	.
Cn1cc(CN2CCc3ccccc3C2)c2ccccc21	.	.	?	.	.	9.2µM
CC(C)c1ccc(NC(=O)CN2C(=O)COc3ccc(S(=O)(=O)N4CCCCCC4)cc32)cc1	.	.	3.7µM	/	.	2.6µM
C=C1C(=O)[C@]23C[C@H]1CC[C@H]2[C@]1(C)[C@@H](O)CC[C@@](C)(C(=O)O)[C@H]1C[C@@H]3O	/	/	2.91µM	.	/	2.31µM
COc1ccc(NC(=O)C2CCN(S(=O)(=O)c3ccc4[nH]c(=O)ccc4c3)CC2)cc1Cl	.	.	.	/	.	.
CCc1nn(CC(=O)NCCCN2CCc3ccccc3C2)c(=O)c2cc3sccc3n12	.	.	?	.	.	23.1µM
O=C(OCc1cn([C@@H]2C[C@H](c3ccc(Cl)cc3)N(C(=O)C3CCCCC3)C[C@H]2O)nn1)c1ccccc1	/	/	?	.	/	.
Cc1cc(NC(=O)CSc2nnc(C(F)(F)F)n2C)no1	.	.	.	.	.	.
CCc1cc2c(=O)c(-c3cscn3)coc2c(CN(C)C)c1O	.	.	2.3µM	.	.	1.5µM
CCOC(=O)c1sc(NC(=O)c2cccc(S(=O)(=O)N3CCc4ccccc43)c2)c(C#N)c1C	.	/	2.91µM	?	.	5.8µM
CCC(=O)Nc1nc2ccccc2n1CCN(CC)CC	.	.	.	.	.	29.1µM
COC(=O)CN1C(=O)N/C(=C/c2ccc(C)o2)C1=O	?	.	.	.	.	.
CC(=O)Nc1nc2ccccc2n1Cc1ccc(Cl)cc1	.	.	?	?	.	23.1µM
O=C(C[C@@H]1C/C=C\C[C@@H](Cc2ccc(F)cc2)C(=O)OCCNC1=O)N[C@H](CO)Cc1ccccc1	.	.	18µM	.	.	21µM
COc1ccc(/C=C2\SC(N3CCCCC3)=NC2=O)cc1	.	/	?	.	.	11.6µM
COCCn1c(-c2ccccc2)csc1=Nc1cccnc1	.	.	?	.	.	16µM
CC1(Cc2ccc3ccccc3n2)C(=O)Nc2ccc(OC(F)(F)F)cc21 (configuration not stated)	/	/	?	.	/	?
COc1ccc(C(=O)N(Cc2ccccc2)Cc2ccccc2)cc1COc1ccc(NC(C)=O)cc1	/	.	/	/	/	/
CCCCCCC1CC(=CN(C)C)C(=O)O1 (configuration not stated)	/	/	16.4µM	.	/	?
O=CC(=Cc1ccccc1)c1ccccc1	/	/	?	.	/	.
SMILES	GCN5L2 inh	TDP1 block	DT40 TDP1 no CPT	PLK1 PBD block	VDR inh	DT40 TDP1 CPT
O=C(OCc1ccccc1Cl)C1CC(=O)N(Cc2ccco2)C1 (configuration not stated)	.	/	.	.	.	.
COc1ccc(-c2cc3ccccc3s2)cc1[C@H]1[C@H]2C=CC[C@@H](C)[C@@H]2C(=O)N1Cc1ccccc1	.	.	18µM	.	.	?
CCOC(=O)NC(=O)/C(C#N)=C(/C)N(C)C	.	.	.	.	.	.
Cc1ccc(-n2nc3c(=O)n(C(C)C(=O)NCc4ccccc4C)nc(C)c3c2C)cc1 (configuration not stated)	.	.	23µM	/	.	?
CC(NCCCOc1cccc2ccccc12)c1ccccc1 (configuration not stated)	?	/	18.4µM	.	.	?
COc1cccc(CN2CCNC(=O)C2CC(=O)NCCCC2CCCC2)c1OC (configuration not stated)	?	.	.	.	.	.
CCc1nc(N)nc(N)c1-c1ccc(Cl)cc1	.	.	0.651µM	.	.	0.944µM
CC1=NN2C(=N)/C(=C\c3cc(C)n(-c4ccccc4)c3C)C(=O)N=C2S1	.	.	.	.	.	.
CCc1ccc2[nH]c(=O)c(CN(CCN3CCCC3)C(=O)NC3CCCCC3)cc2c1	.	.	23µM	.	.	16µM
O=C(O)Cc1nnc(-c2cc3ccccc3[nH]2)s1	/	.	/	/	/	/
O=C(Nc1ncc(Cc2cccc(C(F)(F)F)c2)s1)c1ccc(-c2cccc([N+](=O)[O-])c2)o1	.	.	?	.	.	14.6µM
COc1cccc(CNC(=O)[C@@H]2CCCN2C(=O)[C@H]2CCCCN2C(=O)c2ccc(Cl)cc2)c1	/	/	?	.	/	?
CN1CCN(C(=O)c2nc3ccc(Cl)cc3[nH]2)CC1	/	.	/	/	/	/
CCc1nc(N)nc(N)c1-c1ccc(NCCN)c([N+](=O)[O-])c1	/	/	2.59µM	.	/	8.2µM
Cc1cnc(C)c(Nc2nc(C(N)Cc3ccc(F)cc3)cs2)n1 (configuration not stated)	/	/	?	.	/	25.9µM
O=C(OCc1cn([C@@H]2CN(Cc3cccs3)[C@@H](c3ccc(Cl)cc3)C[C@H]2O)nn1)c1ccccc1	/	/	?	.	/	?
Cc1ccc(C(O)c2ncc(-c3ccccc3F)[nH]2)c(C)c1 (configuration not stated)	/	/	?	.	/	?
Cc1ccc(Sc2ccc(CN3CCCCC3)cc2[N+](=O)[O-])cc1	.	/	?	.	.	18µM
CCOc1ccc(S(=O)(=O)N2CCN(c3ccc(OC)cc3)CC2)c2cccnc12	.	.	.	.	.	.
CC1CCN(Cc2c(C(=O)N/N=C/c3cc(Br)ccc3O)nnn2-c2nonc2N)CC1	.	.	5.8µM	.	.	5.8µM
